Test results published in ChEMBL document CHEMBL3988442, “University of Dundee, Small-Polar-MMV Screening Library” (2021).
Several values for one entry are separate records, joined by “and”; a condition that tells them apart may be missing. Equal entries are not always repeated. In all, about 34,000 compounds went through this assay and about 290 (0.85%) showed an effect of 50% or more. The list comes from a sample in which strong results are over-represented; it also holds similar structures and randomly drawn compounds.

Test system: Plasmodium falciparum
Test: Plasmodium falciparum sporozoite viability assay
Format: functional, organism-based
Set-up: scale not given: in the data most compounds retested in dose-response had high values

| SMILES | Percent Effect | Percent Effect (10 mM as filed; unlikely as a test dose) |
| --- | --- | --- |
| OC[C@@H]1CCCN1c1ccc(-c2nc(COc3ccccc3)no2)cn1 | 3.859% | – |
| Cn1cc(CCNC(=O)CCc2ccc3c(c2)OCO3)cn1 | 0.08354% | – |
| CN[C@@H]1CCC[C@@H](Oc2ccccc2Oc2ccc(C)cc2)[C@@H]1O | 14.14% | – |
| Cc1cccc(-c2noc(CN3CCOCC3C)n2)c1 (stereo not given) | 5.079% | – |
| c1ccc(-c2noc([C@@H]3Cc4nc[nH]c4CN3)n2)cc1 | – | 8.153% and 22.58% |
| c1ccc(-c2noc(CCCN3CCCC3Cn3cncn3)n2)cc1 (stereo not given) | – | 40.22% and 41.76% and 47.25% |
| CCc1[nH]ncc1C(=O)N1CCCC(n2cncn2)C1 (stereo not given) | -4.375% | – |
| Cc1cc(C(=O)N2CC[C@H]3C[C@H](c4ccncn4)O[C@@H]3C2)c(C)[nH]1 | -3.163% | – |
| CCOc1ccc(CCCC(=O)N2CCC(C(=O)NC)C2)cc1C (stereo not given) | -7.967% | – |
| CC(Nc1nccc(CCC(F)(F)F)n1)c1nc(-c2ccncc2)no1 (stereo not given) | – | -11.17% and -18.73% |
| CC(=O)NC1CCCN(C(=O)Nc2cccnc2-n2cccn2)C1 (stereo not given) | -4.732% | – |
| COc1ccc(C(CO)NC(=O)Nc2cccc(C(C)=O)c2)cc1 (stereo not given) | – | 15.43% and 22.65% |
| COC(=O)c1cccn1C1CCN(Cc2nc3ccccc3o2)CC1 | -2.498% | – |
| c1ccc(Cc2noc(CN3CCc4c(ncn4C4CC4)C3)n2)cc1 | – | -14.98% and -2.391% and 8.348% |
| O=C(O)[C@@H]1CCN(C(=O)Cc2ccccn2)[C@@H]1c1ccc(F)cc1 | 2.558% | – |
| CC(C)OC(=O)N1CCC(Cc2ccc(C(=O)O)cc2)C1 (stereo not given) | 5.074% | – |
| CN1CCOC(C(=O)Nc2ccc3c(c2)nc(C(C)(C)C)n3C)C1 (stereo not given) | – | 104.1% and 105.2% |
| O=C1CCCN1CC1CCCCN1C(=O)Nc1cccnc1 (stereo not given) | 7.898% | – |
| O=C(Nc1ccc(N2CCCC2)nc1)N1CCc2sccc2C1 | – | -10.47% and -0.9103% and 2.706% |
| O=C(Nc1cc(CCC2CCN(CCO)CC2)ccn1)c1ccccn1 | – | 45.19% and 58.77% and 35.89% |
| COc1c(CNCc2ccc3c(c2)OCO3)c(C(C)C)nn1C | 7.092% | – |
| Cc1noc(C)c1CC(=O)N1CCCC(n2ccnc2C)C1 (stereo not given) | -6.625% | – |
| Cl.Cn1cc([C@@H]2CN(S(=O)(=O)c3cccs3)C[C@H]2N)c2ccncc21 | -0.5895% | – |
| COc1ccc2cc(C3CN(C(=O)CN4CCCC4)CCO3)ccc2c1 (stereo not given) | – | 56.27% and 53.19% and 50.16% |
| Cn1c(-c2cc3n(n2)CCCN(CC(=O)O)C3)nc2ccccc21 | – | 91.97% and 88.48% |

| SMILES | Percent Effect | Percent Effect (10 mM as filed; unlikely as a test dose) |
| --- | --- | --- |
| CSc1cc2c(cc1NC(=O)NCC1CCOC1)OCCO2 (stereo not given) | – | 105.7% and 100.9% and 97.86% |
| CCOc1cc([C@H]2N[C@@H](c3nc(C)cs3)Cc3ccsc32)ccc1OC | 5.89% | – |
| CN(C)C(=O)CN1CCCCC1c1nc(N)ncc1-c1ccc(Cl)cc1 (stereo not given) | -1.537% | – |
| CC1CCN(S(=O)(=O)NCc2ccccc2Cn2cccn2)CC1 | 3.533% | – |
| CC(C)C(=O)N1CCN(Cc2csc(-c3ccccn3)n2)CC1 | – | 63.59% and 62.99% and 41.75% |
| c1cc(C2CCN(c3cnccn3)CC2)ccn1 | 11.86% | – |
| Cc1cnc(CN(C)C2CCN(Cc3nnc(C4CC4)o3)C2)o1 (stereo not given) | 13.1% | – |
| Cc1nnc2n1CCN(C(=O)c1cc(C)n(-c3ccccn3)c1C)C2 | – | -4.516% and -0.613% and 8.394% |
| CCNCc1ccc(OCc2ccc3c(c2)OCCO3)cc1.Cl | – | -24.62% and -4.131% |
| CCC(=O)N1CC[C@H](O)[C@@H]1Cc1ccccc1 | -1.986% | – |
| CN1CCOC(C(=O)Nc2ccc3[nH]nnc3c2)C1 (stereo not given) | – | -26.35% and -20.34% |
| Cc1nc(C(NC(=O)c2cc(C(C)C)[nH]n2)c2ccccc2)n[nH]1 (stereo not given) | 1.665% | – |
| CCOCc1ncn2c1CN(C(=O)Nc1ccccc1CC)CC2 | 3.671% | – |
| Cn1cnc(-c2nc(C(=O)NC3CC3)c3ccccn23)c1 | 10.82% | – |
| Cc1ccnc(NC(=O)c2cnc(C3CCCNC3)cn2)c1 (stereo not given) | – | 70.96% and 81.72% and 59.47% |
| CNc1ccc(C2CN(c3cc(C)nc(N)n3)CCO2)nc1 (stereo not given) | 20.28% | – |
| CC(NC(=O)c1cc(C(C)C)[nH]n1)C(=O)Nc1ccccc1 (stereo not given) | – | 72.25% and 63.23% and 81.29% |
| Cc1ccccc1OC1CCN(S(=O)(=O)c2c(C)n[nH]c2C)CC1 | 0.8951% | – |
| COc1cccc(-n2nnc(C(=O)N3CCN(C(C)=O)CC3)c2C)c1 | 6.024% | – |
| CCOc1ccccc1OC1CCN(Cc2ccn(C)c(=O)c2)CC1 | 8.133% | – |
| c1ccc(-c2ccc(CN3CCOC(Cn4cncn4)C3)cc2)cc1 (stereo not given) | -3.122% | – |
| O=C(Nc1cc(-c2ccccc2)on1)N1CCN(CCO)CC1 | – | 64.88% and 38.14% |
| N#Cc1ccc(NCCC(=O)N2CCCc3ccccc32)nc1 | -11.08% | – |
| CN(C)CC(=O)N1CCC2(CC1)COc1ccccc1S(=O)(=O)N(C)C2 | -1.316% | – |
| c1cnc(-c2nc(CN3CCC(c4ccn[nH]4)CC3)cs2)nc1 | 5.764% | – |

| SMILES | Percent Effect | Percent Effect (10 mM as filed; unlikely as a test dose) |
| --- | --- | --- |
| Fc1ccc(-c2noc([C@@H]3Cc4nc[nH]c4CN3)n2)cc1 | – | 27.52% and 35.27% |
| O[C@H]1CN(CCOc2ccc(F)cc2)CC[C@@]12CCCO2 | – | 66.45% and 84.39% and 80.81% |
| COc1ccc(CN2C[C@@H]3OCCN(C)[C@@H]3C2)cc1.O=C(O)C(F)(F)F | -4.875% | – |
| O=C(O)c1ccccc1-c1ccc(CN2CCOCC2)cn1 | 6.918% | – |
| Cc1cnn(CCC(=O)NS(=O)(=O)N2CCc3ccccc32)c1 | – | -13.26% and -21.53% and -23.4% |
| Cn1ccnc1C(=O)N1CCC2(CCN2Cc2ccc(F)cc2)C1.O=C(O)C(F)(F)F (stereo not given) | -1.35% | – |
| COCCNC(=O)Cn1ccc2cccc(OC)c21 | – | 24.03% and 24.86% |
| Cc1cc(OCC(O)c2nc3c([nH]2)CC(C)(C)CNC3=O)ccc1Cl (stereo not given) | 5.403% | – |
| CC(C)NC(=O)CC1CC2(CCN(CC3CC3)CC2)Oc2ccccc21.O=C(O)C(F)(F)F (stereo not given) | 11.82% | – |
| Cc1cc(CN2CCN(C(=O)NCc3csc(C)n3)CC2)on1 | -16.07% | – |
| CC(C)CN1C(=O)C[C@@H]2[C@@H]1CCN2Cc1cccc(C#N)c1.O=C(O)C(F)(F)F | 7.99% | – |
| c1cc(N2CCOCC(Cc3ccc4[nH]ccc4c3)C2)ncn1 (stereo not given) | 5.765% | – |
| c1cncc(OCc2nc(C3CC3)nn2-c2ccc3c(c2)OCCO3)c1 | – | 74.85% and 76.98% |
| COc1cccc(Nc2nc(-c3ccncc3)nc3c2CNCC3)c1.Cl | 6.202% | – |
| Cc1nc(-c2nnc[nH]2)sc1C(=O)N1CCCC1c1ccsc1 (stereo not given) | 7.018% | – |
| O=C(O)C1CCN(c2ccc(Sc3ccc(Br)cc3)nn2)CC1 | – | -3.247% and -5.657% |
| Cc1ccc(S(=O)(=O)N2CCN(Cc3ccncc3)CC2)c(Cl)c1 | -1.432% | – |
| CN1CCN(c2cc(CNC(=O)c3ccsc3)ccn2)CC1 | 4.114% | – |
| Cn1ccnc1CN1CCN(CC(=O)NCc2cccs2)CC1 | 11.24% | – |
| CC(C)(C)n1ncc2c1CCCC2NCc1ccc2ncccc2c1 (stereo not given) | – | 67.83% and 75.52% |
| CC(=O)Nc1ncc(S(=O)(=O)Nc2cccc(F)c2)s1 | – | -17.58% and -16.77% |
| COCCS(=O)(=O)N(Cc1cscn1)c1ccccc1 | 1.643% | – |
| Cc1ccc(C2CN(Cc3cccc4[nH]ccc34)CCO2)nc1 (stereo not given) | 9.691% | – |
| Cn1cnc2c1CCN(CCOc1ccc(C#N)cc1)C2 | 2.022% | – |
| Cc1nn(CC(C)C)c(N(C)C)c1CNCc1ccc2c(c1)OCO2 | -0.9874% | – |
